Measured values: the supplement of paper PMC6555819

Legend:
Experiment in all cases: PBM binding z-score (relative to random genomic background probes); higher = stronger binding; sequences stand for … in GC…GCGATTGACAGCGTAGAATGAAGG
[1] = tested on: RARb homodimer (NR concentration 270 nM)
Summary of the method: (§1)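 Binding buffer was PBS pH 7.4 with 2% milk, 0.02% Triton X-100, 1 mM DTT, 0.2 mg/mL BSA and 0.4 mg/ml salmon testes DNA. In it, ligand-free nuclear receptor dimers were incubated 1 h on custom Agilent 4×180K protein-binding microarrays carrying double-stranded probes. Antibodies against each partner (one per run) detected binding, and z-scores were calculated against random background probes after regression normalization of scanned fluorescence.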

[2] = tested on: RARg:RXRa (NR concentration 270 nM, RXRa partner concentration 90 nM)
Summary of the method: as §1

[3] = tested on: RARg homodimer (NR concentration 270 nM)
Summary of the method: as §1

[4] = tested on: RXRa DBDmut IVT, anti-RXR (DBD mutation: RXRa K156A/R161A, NR concentration 90 nM)
Summary of the method: as §1

[5] = tested on: RXRa homodimer (NR concentration 180 nM)
Summary of the method: as §1

[6] = tested on: THRa:RXRa (NR concentration 90 nM, RXRa partner concentration 90 nM)
Summary of the method: as §1

[7] = tested on: THRa homodimer (NR concentration 90 nM)
Summary of the method: as §1

[8] = tested on: VDR homodimer (NR concentration 270 nM)
Summary of the method: as §1

Row | Sequence | PBM binding z-score [1] | PBM binding z-score [2] | PBM binding z-score [3] | PBM binding z-score [4] | PBM binding z-score [5] | PBM binding z-score [6] | PBM binding z-score [7] | PBM binding z-score [8]
1 | ATATGTAGGTTCGGGTCATTCAGAAAGTAGGGAA | 2.51 | 2.82 | 2.25 | 2.71 | 3.45 | 3.7 | 2.82 | 4
2 | CCGAGTAGGTTACGAGGGGGCATTCAGTGCGAAT | 2.12 | 3.18 | 2.54 | 1.15 | 2.18 | 3.83 | 0.272 | 3.79
3 | CGAACTAGGTCACCAGGACAGTGAAGAGGTTGGA | 3.32 | 4.52 | 5.42 | 1.45 | 3.39 | 3.28 | 1.95 | 0.49
4 | GCTTCCGGGTCAAAGGTTATAGCATGAATAGAAT | 2.99 | 6.81 | 4.53 | 2.8 | 9.29 | 4.61 | 1.46 | 2.25
5 | ATATGTAGGTTAGGGACATTCAGAAAGTAGGGAA | 1.11 | 0.67 | 1.27 | 0.8 | 0.406 | 2.32 | 1.51 | 0.36
6 | CTATGTAGGTTAAGGGGGTAATTCAGTTTGAAAG | 1.84 | 2.06 | 1.59 | 1.27 | 1.95 | 2.44 | 1.35 | 1.41
7 | TGACTGAGGTTAAAGATCAGGGAACGTGGCGTCG | 0.864 | 2.39 | 1.35 | 0.903 | 3.77 | 2.41 | 0.422 | 0.537
